From PubChem
RTF Ca sens inh = cardiac RTF calcium desensitization | IANBD-labeled cardiac RTF, Ca2+ fluorescence | inhibition, % at 7.15 µM | AID 493244 | 0.12% of 340,000 active;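 active means inhibition above the mean inhibition of all tested compounds plus 3 SD, cut at about 17% in these data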;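 further: assay run at fixed EC70 calcium of 1.6 mM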
eLon inh = inhibitors of E. coli Lon protease. AID 602123. P0A9M0. purified E. coli Lon protease, fluorescence polarization. 0.42% of 360,000 active. inhibition, % at 7.94 µM; in the data active means inhibition above about 13%, passing the limit was not always enough
C-LANA FP = blocks KSHV LANA C-terminal domain binding to DNA | MBP-C-LANA/FAM-LBS DNA binding, fluorescence polarization | inhibition, % at 9 µM | 0.078% of 340,000 active | AID 504423;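 active means highest replicate inhibition at or above 60% at 9 µM, even if other replicates fall short; inactive means all replicates below 60% inhibition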
Keap1 Nrf2 FP = inhibitors of human Keap1-Nrf2 protein-protein interaction | 0.15% of 340,000 active | Keap1 Kelch-Nrf2 peptide fluorescence polarization, 1536-well | Q14145 | inhibition, % at 9.4 µM; in the data active means inhibition above about 12%;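 further: human Keap1 Kelch domain with fluorescein labeled Nrf2 9mer peptide probe; higher means more block of Keap1 binding to Nrf2 peptide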
Target sequence (Q14145 whole entry, looked up, the tested form may be a part): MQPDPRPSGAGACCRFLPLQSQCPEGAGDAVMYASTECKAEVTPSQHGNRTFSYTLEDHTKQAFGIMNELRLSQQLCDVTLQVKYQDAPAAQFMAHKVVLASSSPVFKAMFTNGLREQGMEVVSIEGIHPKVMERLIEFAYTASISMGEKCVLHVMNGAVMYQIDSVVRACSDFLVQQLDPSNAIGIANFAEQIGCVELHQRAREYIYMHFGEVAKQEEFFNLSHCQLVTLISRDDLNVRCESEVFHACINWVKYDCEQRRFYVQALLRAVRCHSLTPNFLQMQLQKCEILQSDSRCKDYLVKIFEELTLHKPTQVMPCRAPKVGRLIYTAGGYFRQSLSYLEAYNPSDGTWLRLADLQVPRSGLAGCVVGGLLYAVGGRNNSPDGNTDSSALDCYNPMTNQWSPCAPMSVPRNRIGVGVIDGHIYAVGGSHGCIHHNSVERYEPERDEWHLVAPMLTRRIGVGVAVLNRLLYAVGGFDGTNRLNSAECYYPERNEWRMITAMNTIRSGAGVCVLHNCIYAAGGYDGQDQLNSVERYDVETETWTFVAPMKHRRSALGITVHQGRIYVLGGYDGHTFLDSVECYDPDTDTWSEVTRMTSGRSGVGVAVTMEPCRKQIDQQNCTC
cardiac RTF act = increases calcium sensitivity of human cardiac regulated thin filaments; P19429+P45379; IANBD-labeled TnC RTF fluorescence at EC20 calcium; 0% EC20 calcium, 100% full calcium; activation, % at 7.2 µM; 0.24% of 340,000 active; AID 493008;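 active means activation above the mean over all tested compounds plus 3 SD, cut at about 30% in these data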;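 further: rise in fluorescence read as greater calcium sensitivity of cardiac thin filaments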
RTF Ca inh conf = cardiac RTF calcium sensitivity inhibition, confirmation; shares compounds with RTF Ca sens inh; reconstituted cardiac thin filaments, calcium sensitivity fluorescence; inhibition, % at 7.15 µM; 8% of 360 active; in the data active means inhibition above about 18%
DNA intercal 2 = intercalates DNA, flagged as C-LANA false positive; shares compounds with C-LANA FP; Acridine orange-DNA displacement, fluorescence polarization; AC50, µM (highest dose often 35 µM); 20 tested, under 10 active;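 active means signal drop with an AC50 no more than ten times the top valid dose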
Keap1 TSA = Keap1 (human) Kelch domain binding; shares compounds with Keap1 Nrf2 FP; Keap1 Kelch thermal shift, delta Tm; stronger effect = higher value; max delta Tm, degrees C; 8% of 400 active; in the data active means max delta Tm above about 0.48 degrees C
Dye-only ctr = counter-screen for Keap1 thermal shift hits: dye-only artifacts; AID 651858; 140 tested, under 10 active; shares compounds with Keap1 Nrf2 FP; delta Tm, degrees C (concentration not given with the values); Sypro Orange dye-only thermal melt, no protein, delta Tm; top dose 26 µM;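 active means at highest dose tested, delta Tm positive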
E coli Lon conf = confirmation of E. coli Lon protease inhibitors | shares compounds with eLon inh | inhibition, % at 7.94 µM | 31% of 1,400 active | purified E. coli Lon, fluorescence polarization; in the data active means inhibition above about 16%
Of the large screens only hits and unclear results are named; the others gave an inactive call (follow-up assays come after a bar, where shown). Hits are enriched below; roughly 0.82% of the tested compounds scored in any of these assays.

COC(=O)[C@]12CCCCC=C1N(Cc1cccc3ccccc13)C(=O)[C@H](CC(=O)NCc1cccs1)C2	none (no result: RTF Ca sens inh, C-LANA FP, Keap1 Nrf2 FP, cardiac RTF act)
CCCN(CCC)S(=O)(=O)c1ccc(C(=O)OCCN2C(=O)c3cccc4c(N5CCOCC5)ccc(c34)C2=O)cc1	Keap1 Nrf2 FP 39, cardiac RTF act 52 | Keap1 TSA inactive | Dye-only ctr inactive
COC(=O)c1ccccc1NC(=O)CCS(=O)(=O)c1ccc(Br)cc1	none | DNA intercal 2 inactive
COc1cccc(C(=O)N2CCC[C@@H]2C(=O)N2CCC[C@H]2C(=O)NCc2ccncc2)c1	none (no result: RTF Ca sens inh, C-LANA FP, Keap1 Nrf2 FP, cardiac RTF act)
CCCCN1CCCCC1(C)C(=O)NCc1ccc2c(c1)OCO2 (stereo unspecified)	none (no result: RTF Ca sens inh, C-LANA FP, Keap1 Nrf2 FP, cardiac RTF act)
CCNC(=O)C1(C)CCCN(Cc2cc(-c3ccccc3)n(C)n2)C1 (stereo unspecified)	none (no result: RTF Ca sens inh, C-LANA FP, Keap1 Nrf2 FP, cardiac RTF act)
CC1OC2(C)OC(=N)C1(C#N)C(C#N)(C#N)C2c1ccccc1 (stereo unspecified)	eLon inh 15, Keap1 Nrf2 FP 23 | Keap1 TSA inactive | Dye-only ctr inactive | E coli Lon conf inactive
CCCCOc1[nH]c2nc(-c3ccco3)n(Cc3ccco3)c(=N)c2c1C#N	eLon inh 51, Keap1 Nrf2 FP 16 | Keap1 TSA inactive | E coli Lon conf inactive
Oc1cccc(Nc2c3ccccc3nc3ccccc23)c1	none
O=C(N/N=C\c1ccccc1)c1cccc(C(=O)N/N=C\c2ccccc2)n1	none (no result: RTF Ca sens inh, C-LANA FP, Keap1 Nrf2 FP, cardiac RTF act)
O=C(NCCCn1ccnc1)c1ccc(Cl)c(Cl)c1	none
O=C(O)CCCCCn1c(SCC(=O)c2ccc(O)c(O)c2)nc2ccsc2c1=O	none | DNA intercal 2 inactive
CN(C)CCCN1C(=O)C2CCc3[nH]c4ccccc4c3C2C1=O (stereo unspecified)	RTF Ca sens inh 19, eLon inh 24 | RTF Ca inh conf inactive | E coli Lon conf inactive
NS(=O)(=O)c1cc(C(=O)NC2CCSc3ccccc32)ccc1Cl (stereo unspecified)	RTF Ca sens inh 31, eLon inh 18, C-LANA FP 90, Keap1 Nrf2 FP 20 | RTF Ca inh conf inactive | Keap1 TSA inactive | Dye-only ctr inactive | E coli Lon conf 17
CCC1OC23CCCCC2C(C#N)(C(=N)O3)C1(C#N)C#N (stereo unspecified)	eLon inh 28, Keap1 Nrf2 FP 27, cardiac RTF act 35 | Keap1 TSA inactive | Dye-only ctr inactive | E coli Lon conf inactive
O=C1C=C(c2n[nH]nc2-c2ccccc2)C[C@@H](c2ccc(F)cc2)C1	none (no result: RTF Ca sens inh, C-LANA FP, Keap1 Nrf2 FP, cardiac RTF act)
Cc1ccc(NC(=O)/C(C#N)=C(\N)C(Cl)(Cl)Cl)nc1	Keap1 Nrf2 FP 38 | Keap1 TSA inactive
C=CCn1ccc(=NC=C(C#N)C#N)c2ccccc21	Keap1 Nrf2 FP 130 | Keap1 TSA inactive
Cc1cccc(S(=O)(=O)N2CCn3cccc3C2C)c1 (stereo unspecified)	none
COc1ccccc1C1C=C(c2ccc(Cl)cc2)Nc2nc(N3C(=O)CCC3=O)nn21 (stereo unspecified)	none
Cc1cccc(OCC(=O)N2CCN(S(C)(=O)=O)CC2)c1	none
CN1CC=C2C(C#N)=C(N)C(C#N)(C#N)[C@H](c3ccoc3)[C@H]2C1	eLon inh 130, Keap1 Nrf2 FP 27, cardiac RTF act 50 | Keap1 TSA inactive | E coli Lon conf 109
Fc1ccc(C2=CC(c3ccc(Br)o3)n3ncnc3N2)cc1 (stereo unspecified)	eLon inh 137, C-LANA FP 64, Keap1 Nrf2 FP 36, cardiac RTF act 172 | Keap1 TSA inactive
O=C(CNS(=O)(=O)c1cccs1)NCc1ccc(F)cc1	none
O=C1/C(=C/c2ccco2)Oc2c1ccc(O)c2CN1CCCCC1	C-LANA FP 66 | DNA intercal 2 30µM
C/C(=N/Nc1ccccc1C(=O)O)c1cccs1	Keap1 Nrf2 FP 74 (no result: C-LANA FP) | Keap1 TSA inactive | Dye-only ctr inactive
CCn1c2ccccc2c2cc(NC(=O)N3CCCCC3)ccc21	none (no result: RTF Ca sens inh, C-LANA FP, Keap1 Nrf2 FP, cardiac RTF act)
NC(=O)c1c(N)[nH]c(C(=O)c2ccccc2)c1-c1ccccc1Br	none (no result: RTF Ca sens inh, C-LANA FP, Keap1 Nrf2 FP, cardiac RTF act)
O=C1c2ccccc2C(=O)c2c1ccc(O)c2O	Keap1 Nrf2 FP 13 | Keap1 TSA inactive
CCC(=O)Oc1ccc2c(c1)O/C(=C\c1ccco1)C2=O	none (no result: RTF Ca sens inh, cardiac RTF act) | DNA intercal 2 inactive
